In all, about 8,300 sequences were measured (“log2 fold change of degron read counts, EGFP-low vs EGFP+ sorted cells (limma voom), compound-induced degradation”: median about -1.1, highest 2% from about 3.2 on). The list comes from a sample in which the highest values are over-represented; it also holds similar and randomly drawn sequences.
Molecular target: T1, CRBN, Q96SW2
T1 chain: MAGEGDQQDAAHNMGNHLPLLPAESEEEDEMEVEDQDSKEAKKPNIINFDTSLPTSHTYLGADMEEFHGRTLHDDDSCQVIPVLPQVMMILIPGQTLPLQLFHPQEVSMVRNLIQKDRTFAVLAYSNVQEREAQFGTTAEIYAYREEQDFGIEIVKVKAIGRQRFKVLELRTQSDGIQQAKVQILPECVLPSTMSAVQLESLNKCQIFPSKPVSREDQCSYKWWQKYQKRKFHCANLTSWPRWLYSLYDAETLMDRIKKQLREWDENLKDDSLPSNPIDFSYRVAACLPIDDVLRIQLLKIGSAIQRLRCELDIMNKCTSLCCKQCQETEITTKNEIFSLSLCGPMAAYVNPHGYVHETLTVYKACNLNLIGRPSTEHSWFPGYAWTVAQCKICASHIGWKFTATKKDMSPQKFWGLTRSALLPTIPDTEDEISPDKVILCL
Assay: log2 fold change of degron read counts, EGFP-low vs EGFP+ sorted cells (limma voom), compound-induced degradation; higher = more compound-induced degradation of the degron-EGFP fusion; degrons are variants of IKZF1/3 zinc finger 2; compound dose not given here
Settings: Jurkat, 18 h

[1] = compound: compound 19 (5-tert-butyl-thalidomide)
[2] = compound: compound 22 (5-morpholino-thalidomide)
[3] = compound: compound 33 (diphenyl IMiD analogue)
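Note: pooled lentiviral library of zinc finger degron-EGFP fusions in mCherry-positive Jurkat cells, FACS-sorted after compound exposure, with degron abundance counted by next-generation sequencing.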

Row | Sequence | log2 fold change of degron read counts [1] | log2 fold change of degron read counts [2] | log2 fold change of degron read counts [3] | log2 fold change of degron read counts (compound: thalidomide)
1 | FTCDVCGALFTQKGNLLRHIKL [46F_47T_49D_50V_52G_53A_54L_55F_67L_, Q9UKT9] | -1.7 | -2.19 | -1.1 | -1.72
2 | FTCEVCGAAFTQKGNLLRHIKL [46F_47T_49E_50V_52G_53A_54A_55F_67L_, Q9UKT9] | 2.8 | 3.24 | 2.06 | 3.05
3 | FTCNVCGAAFTQKGNLLRHIKL [46F_47T_49N_50V_52G_53A_54A_55F_67L_, Q9UKT9] | 0.179 | 1.08 | 1.44 | 1.29
4 | FTCPVCGAAFTQKGNLLRHIKL [46F_47T_49P_50V_52G_53A_54A_55F_67L_, Q9UKT9] | 2.3 | 3.11 | 2.78 | 3
5 | FDCEVCGAAFTQKGNLLRHIKL [46F_47D_49E_50V_52G_53A_54A_55F_67L_, Q9UKT9] | 2.09 | 0.14 | 0.426 | 1.14
6 | FKCEVCGAAFTQKGNLLRHIKL [46F_47K_49E_50V_52G_53A_54A_55F_67L_, Q9UKT9] | 2.13 | -0.688 | -1.68 | 0.479
7 | FSCEVCGAAFTQKGNLLRHIKL [46F_47S_49E_50V_52G_53A_54A_55F_67L_, Q9UKT9] | 3.6 | 3.21 | 2.57 | 2.01
8 | LTCPICGFPCTQKGNLLRHIKL [46L_47T_49P_50I_52G_53F_54P_55C_67L_, Q9UKT9] | 0.155 | 1.3 | 1.14 | 1.64
9 | FDCPICGHEFTQKGNLLRHIKL [46F_47D_49P_50I_52G_53H_54E_55F_67L_, Q9UKT9] | -3 | -2.96 | -2.14 | -2.07
10 | FVCNQCGHVFTQKGNLLRHIKL [46F_47V_49N_50Q_52G_53H_54V_55F_67L_, Q9UKT9] | -2.66 | -3.07 | -2.27 | -2.93
11 | FMCEICGRFFTQKGNLLRHIKL [46F_47M_49E_50I_52G_53R_54F_55F_67L_, Q9UKT9] | -2.5 | -2.11 | -1 | -1.98
12 | FSCDVCGAMFTQKGNLLRHIKL [46F_47S_49D_50V_52G_53A_54M_55F_67L_, Q9UKT9] | 0.106 | -0.592 | -0.74 | -1.71
13 | FVCDICGAAFTQKGNLLRHIKL [46F_47V_49D_50I_52G_53A_54A_55F_67L_, Q9UKT9] | 0.447 | 2.48 | 1.33 | 1.87
14 | FMCDICGAAFTQKGNLLRHIKL [46F_47M_49D_50I_52G_53A_54A_55F_67L_, Q9UKT9] | 0.96 | 1.45 | 2.6 | 0.343
15 | FCCDICGAAFTQKGNLLRHIKL [46F_47C_49D_50I_52G_53A_54A_55F_67L_, Q9UKT9] | 2.88 | 2.17 | 0.975 | 0.534
16 | FICDICGAAFTQKGNLLRHIKL [46F_47I_49D_50I_52G_53A_54A_55F_67L_, Q9UKT9] | -0.22 | 2.29 | 1.39 | 1.5
17 | FYCDICGAAFTQKGNLLRHIKL [46F_47Y_49D_50I_52G_53A_54A_55F_67L_, Q9UKT9] | 3.37 | 3.23 | 2.4 | -0.554
18 | FACDICGAAFTQKGNLLRHIKL [46F_47A_49D_50I_52G_53A_54A_55F_67L_, Q9UKT9] | 3.42 | 2.04 | -0.474 | -0.517
19 | FRCDICGAAFTQKGNLLRHIKL [46F_47R_49D_50I_52G_53A_54A_55F_67L_, Q9UKT9] | 1.51 | 1.47 | 2.34 | 1.21
20 | FWCDICGAAFTQKGNLLRHIKL [46F_47W_49D_50I_52G_53A_54A_55F_67L_, Q9UKT9] | 3.12 | 3.67 | 1.49 | -0.516
21 | FQCDICGAAFTQKGNLLRHIKL [46F_47Q_49D_50I_52G_53A_54A_55F_67L_, Q9UKT9] | 1.74 | 2.51 | 0.983 | 3.01
22 | FSCDVCGAIFTQKGNLLRHIKL [46F_47S_49D_50V_52G_53A_54I_55F_67L_, Q9UKT9] | -0.277 | -1.23 | -0.103 | -1.43
23 | FCCEICGREFTQKGNLLRHIKL [46F_47C_49E_50I_52G_53R_54E_55F_67L_, Q9UKT9] | -2.44 | -2.4 | -1.78 | -1.56
24 | FNCPICGRDFTQKGNLLRHIKL [46F_47N_49P_50I_52G_53R_54D_55F_67L_, Q9UKT9] | -1.89 | -1.85 | -1.07 | -1.09
25 | FSCSVCGHQFTQKGNLLRHIKL [46F_47S_49S_50V_52G_53H_54Q_55F_67L_, Q9UKT9] | -2.44 | -3.11 | -2.86 | -2.7
26 | LCCEICGFECTQKGNLLRHIKL [46L_47C_49E_50I_52G_53F_54E_55C_67L_, Q9UKT9] | -0.329 | -0.269 | -0.566 | 0.603
27 | FHCNQCGAKFTQKGNLLRHIKL [46F_47H_49N_50Q_52G_53A_54K_55F_67L_, Q9UKT9] | -1.43 | -1.66 | -2.35 | -1.73
28 | FLCDVCGAAFTQKGNLLRHIKL [46F_47L_49D_50V_52G_53A_54A_55F_67L_, Q9UKT9] | -0.47 | -1.3 | 0.2 | -0.799

— the supplement of paper PMC12645437, “Orthogonal IMiD-Degron Pairs Induce Selective Protein Degradation in Cells” (ACS Chemical Biology, 2025)
